The results in this text go back to PubChem BioAssay (NCI).

Molecules are shown by their SMILES. About 83,000 compounds went through this panel and 20% of them were active in at least one assay; those are over-represented in the sample as a whole.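 In brief: 96-well plates, 48 h treatment, single concentration, percent growth endpoint.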 Active and inactive are the calls of the source. Rule for the calls: active = growth percent below 10; inactive = the rest.

In one test the test system is HS 578T breast. Description: NCI-60 one-dose screen, 48 h (100 = growth as untreated, 0 = no growth, -100 = all killed). The following applies: 10 µM unless noted.
For the compound `CNC(=O)c1cc(Oc2ccc(NC(=O)Nc3ccc(Cl)c(SC)c3)c(F)c2)ccn1`, the growth is 56% (inactive). `c1ccc2[nH]c(-c3ccc(Nc4nc(N5CCCC5)nc5[nH]ncc45)cc3)nc2c1`: the growth was -34% (active). As for `CC/C=C\C/C=C\C[C@H]1C/C=C2/C(=O)C=C[C@@H]2C/C=C\CCC(=O)O1`, the growth was 43.6% (inactive). As to `COc1ccc(CN2c3ccccc3Sc3ccccc32)cc1O`, the growth was 33% (inactive). Consider `CCOc1ccc(-n2nc(C(=O)Nc3cc(OC)c(OC)c(OC)c3)nc2-c2cc(OC)c(OC)c(OC)c2)cc1`, for which the growth is 65.6% (inactive). The same measure, in the same setting: then `CC/C=C\C[C@H]1C/C=C2/C(=O)C=C[C@H]2C/C=C\CCCC(=O)O1`, with 54.2% (inactive).

The test system of the next test is NCI/ADR-RES ovarian. The description is as above. The following applies: 10 µM unless noted.
Consider `COc1cc2c(cc1O)CC[C@@H]1[C@@H]2CC[C@]2(C)[C@@H](NCCN(C)C)CC[C@@H]12`, for which the growth was -85.9% (active).

Regarding `COc1cccc2c1C(=O)c1c(O)c3c(c(O)c1C2=O)C[C@](O)(C(=O)CO)C[C@H]3O[C@@H]1C[C@@H](NC(=O)CCCN(C)C2(c3ccc(F)cc3)CC3CCC2C3)[C@H](O)[C@@H](C)O1` (some centres not stated), the growth is 82.4% (inactive). Regarding `O=c1cc(CSc2nnc(SCc3cc(=O)oc4c3ccc3ccccc34)o2)c2ccc3ccccc3c2o1`, the growth was 94.4% (inactive). `COc1cc2c(cc1O)CC[C@@H]1[C@@H]2CC[C@]2(C)[C@@H](OCCN(C)C)CC[C@@H]12`: the growth is 17.9% (inactive). As to `COc1ccc(-c2nnc(SCC(=O)c3ccc(Cl)cc3)o2)cc1`, the growth is 95.6% (inactive).

For the compound `NC(=NCCCOc1ccc(Cl)cc1)Nc1ccc(C(F)(F)F)cc1`, the growth is 62.8% (inactive).
